Out of some 320,000 compounds screened, about 3,300 (1%) were called active.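 How the source made its calls: active means every valid replicate shows activation above 250% relative to neutral control wells; inactive means the rest, any valid replicate at or below 250%.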 Many of the other results were omitted from the sample, so actives are more common in it than they were.
experiment: restored growth of temperature-sensitive Mot1-301 yeast – S. cerevisiae, ATP luminescence, 38.5C, SUMOylation pathway inhibitor project, primary screen (AID 2716);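 further: OY570 slx delta 5 strain wells were the positive control but not used for scaling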; conditions: S. cerevisiae Mot1-301 growth rescue, at 18.8 µM, stronger effect = higher value, percent above DMSO median, 100 means doubled

Growth rescue, active:
CCNc1nc(N)nc(-c2cc(Cl)ccc2OC)n1 263%
O=C(NNS(=O)(=O)c1c(F)cc(F)c(Cl)c1F)C12CC3CC(CC(C3)C1)C2 1720%
CCN(CC)C(=O)CSc1nnc(CNc2ccc(F)cc2)n1Cc1ccco1 543%
O=C1CCC(=O)N1CCOP1(=O)COc2ccccc2OC1 402%
Cc1ccc(S(=O)(=O)CCC(=O)OCC(=O)N(C)C2CCS(=O)(=O)C2)cc1 (stereo unspecified) 366%

Growth rescue, inactive:
Fc1ccc2cnc(-c3ccccc3)cc2c1 110%
CC(C)CC(=O)Nc1nnc(S(=O)(=O)N(C)c2ccc(Cl)cc2)s1 -15.6%
COc1ccc2c(CC(=O)NNC(=O)c3ccccc3F)coc2c1 9.24%
Cc1cc(C)cc(OCC(=O)NC(C)c2ccccc2)c1 (stereo unspecified) 14.1%
Cc1cc(C(F)(F)F)n2ncc(-c3ccccc3)c2n1 4.42%
CCCC(=O)Nc1nc2ccc(NC(=O)c3c(F)c(F)c(OC)c(F)c3F)cc2s1 -0.657%
COCCn1c(Cc2cccn2C)nnc1SCC(=O)Nc1nccs1 2.9%
O=S(=O)(c1ccc(SCc2ccc(Br)cc2)nc1)N1CCOCC1 0.526%
CCCCCc1c(C)nc(N2CCN(Cc3ccc4c(c3)OCO4)CC2)[nH]c1=O -20.3%
Cc1ccc2nc(-c3ccc(Br)cc3)cn2c1 -0.961%
Cc1ccc(Nc2nc(CSc3nnnn3-c3ccccc3)cc(=O)[nH]2)cc1 3.22%
CC(C)[C@@H]1NC(=O)c2cc([N+](=O)[O-])cc(I)c2NCCC[C@@H](C(=O)NC(CC(=O)O)C(N)=O)NC(=O)[C@H](CO)NC1=O (stereo partly specified) -3.93%
Cc1ccc(C(=O)N/C(=C\c2ccc(F)cc2)C(=O)NCCN2CCOCC2)cc1 49.4%
Nc1c(-c2cccc(Cl)c2)cnn1-c1cccc([N+](=O)[O-])c1 0.816%
Cc1ccc(N(C(=O)Cc2cccs2)C(C(=O)NCC2CCCO2)c2ccncc2)cc1 (stereo unspecified) 5.34%
Cc1ccc(OCC(=O)NC(C)c2ccccc2)cc1C (stereo unspecified) -6.93%
O=C(CCCCCN1C(=O)c2cccc3cccc(c23)C1=O)NCc1ccco1 -8.72%
COc1ccc(Cl)cc1N(CC(=O)N1CCCCC1)S(C)(=O)=O 316%
Cc1ccccc1N1CCN(CC(=O)NCc2ccc(Cl)cc2)CC1 22%
COc1ccc([N+](=O)[O-])cc1N(CC(=O)Nc1ccccc1C(=O)N1CCOCC1)S(C)(=O)=O -10.4%
Cc1cc(Br)ccc1NC(=O)c1sc2ncn(CC(=O)N3CCN(c4ccccn4)CC3)c(=O)c2c1C -24.4%

From PubChem BioAssay AID2716 (Broad Institute, 2010)
